The source of these data is PubChem BioAssay AID651822 (The Scripps Research Institute Molecular Screening Center, 2012).

SMILES strings stand for the structures. Screen size: about 2,300 compounds; about 970 (42%) were called active. So high a share suggests a set chosen from earlier hits. Not all results are given here. Values without a mark were called inactive. No stated cut-off is given here; in the data, active means inhibition above about 4.5%; inactive means the rest.

The test system of this test is Methionine sulfoxide reductase A (Bos taurus). As to the kind of experiment: methionine sulfoxide reductase A inhibition – biochemical, absorbance, bovine, HTS, confirmation (AID 651822).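 Further: coupled to thioredoxin reductase with NADPH and selenocystamine and DMSO as substrate; 0% = vehicle only and 100% = full effect of reference inhibitor.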 As to conditions: purified bovine MsrA, absorbance read-out; at 15.5 µM; active compounds read high.
As for `Cc1ccc(Nc2ccc(C(N)=O)cc2[N+](=O)[O-])cc1`, the inhibition is 5.43% (active).
Next, `CCOc1cc(/C=C2\SC(N3CCCCC3)=NC2=O)ccc1O`: 2.79%; `Cc1cc(C(=O)N/N=C/c2ccc(N3CCOCC3)cc2)c(C)o1`: 3.45%; `CC(=O)N1N=C(c2ccncc2)OC1(Cc1ccccc1)Cc1ccccc1`: 9.69% (active).
Consider `O=C(N/N=C/c1ccco1)c1ccc(C(=O)N/N=C/c2ccco2)o1`, for which the inhibition is 10.6% (active).
To `Clc1cccc(-c2nc3nc4ccccc4nc3n2Cc2ccco2)c1` belongs 1.65%; to `CCc1nnc(NC(=O)/C=C/c2ccc(C)o2)s1`, 6.27% (active).
To `CC(=O)c1sc2nc(SCC(=O)N3CCCCC3)[nH]c(=O)c2c1C` belongs 4.28%.
`CCOC(=O)c1c(C(C#N)C#N)cc(C)nc1C`: the inhibition was 5.34% (active).
With `COCCNC(=S)N/N=C/c1c(C)[nH]c2ccccc12`, the inhibition is 4.03%.
Turning to `O=C(O)c1ccc(N/N=C/c2ccc3ncccc3c2)cc1`, the inhibition was 7.49% (active).
On to `Cc1ccc(/C=N/NC(=S)NC2CCCCC2)o1`, for which the inhibition was 4.23%.
For the compound `CCOc1ccc2[nH]c(C(=O)N/N=C/c3cccc(OC)c3OC)cc2c1`, the inhibition was 3%.
To `Cc1ccc(Cl)cc1-c1ccc(/C=N/n2cnnc2)o1` belongs 3.18%; to `Cc1c(C=O)c2ccccn2c1C(=O)c1ccncc1`, 4.31%.
Next, `CNC(=O)/C(=C\C=C\c1ccccc1)NC(=O)c1ccc([N+](=O)[O-])cc1`: 4.89% (active); `COc1cccc(/C(C)=N/Nc2ncc(Cl)cc2Cl)c1`: 5.95% (active); `COc1ccc(C2=NS(=O)(=O)N(C)C(C(=O)N3CCCCC3)=C2)cc1`: 3.33%.
Consider `C(=N/Nc1cc(N2CCOCC2)nc(N2CCOCC2)n1)/c1ccccc1`, for which the inhibition was 2.4%.
Turning to `COc1ccc(/C=N/n2nnnc2N)cc1OC`, the inhibition was 2.84%.
Next, `C=CCNC(=S)N/N=C/c1ccc(C)s1`: 5.29% (active); `CC(N=Cc1nc(-c2ccccc2)oc1O)c1ccccc1` (stereo not given): 3.02%.
Consider `CCOC(=O)C(C)n1cnc2scc(-c3ccc(C)c(C)c3)c2c1=O` (stereo not given), for which the inhibition is 5.16% (active).
For the compound `Cc1ccc(S(=O)(=O)N(C)c2ccc(OCC(=O)OCc3ccc(C#N)cc3)cc2)cc1`, the inhibition is 5.74% (active).
Take `CCOc1cc(/C=N/NC(=O)c2c(C)nc3ccc(Cl)cn23)ccc1O`: the inhibition was 4.5%.
Turning to `Cc1ccc(-c2ccc(/C=C(\C#N)C(N)=S)o2)c([N+](=O)[O-])c1`, the inhibition is 2.76%.
Next, `CCOc1cc(/C=N/NC(=O)c2ccc(CSc3nncn3C)cc2)ccc1OCC(=O)N1CCOCC1`: 3.67%; `O=Cc1cn(-c2ccccc2)nc1-c1ccccn1`: 5.38% (active); `COc1ccc(/C=C(/NC(=O)c2ccco2)C(=O)Nc2ccc(C(C)=O)cc2)cc1`: 5.97% (active).
As for `O=C(Nc1cccc(F)c1)c1coc(=O)c(Br)c1`, the inhibition was 4.61% (active).
Next, `CC(/C=N/NC(=O)c1ccncc1)=C\c1ccco1`: 6.11% (active); `COc1ccc(-c2ccc(Nc3ccc(S(=O)(=O)N4CCCC4)cc3)nn2)cc1OC`: 4.64% (active).
For `CCN(CC)c1ccc(/C=N/NC(=O)CNC(=O)c2cccs2)cc1`, the inhibition was 3.57%.
Next, `CN1CCN(CCC(=O)N/N=C/C=C2\N(C)c3ccccc3C2(C)C)CC1`: 4.4%; `COc1cccc(C2=CC(=O)C[C@H](c3ccc(F)cc3)C2)c1OC`: 1.12%; `COc1ccccc1C(=O)N/C(=C/c1ccc2c(c1)OCO2)C(=O)Nc1cccc(C(=O)O)c1`: 3.23%.
To `O=C(Oc1c(-c2ccco2)oc2ccccc2c1=O)c1cccnc1` belongs 4.83% (active); to `O=C(CNC(=O)c1cccnc1)N/N=C/c1cc(Br)c(O)c(Br)c1`, 4.48%.
As to `CC1CCCCN1S(=O)(=O)c1ccc(C(=O)Nc2nnc(-c3cccs3)o2)cc1` (stereo not given), the inhibition was 2.45%.
On to `O=C(N/N=C/c1ccc2c(c1)OCO2)c1ccc(Cn2cc([N+](=O)[O-])cn2)o1`, for which the inhibition is 4.56% (active).
To `COc1ccc(/C=N\NC(=O)c2sc(N)nc2C)cc1OC` belongs 6.13% (active).
Next, `COc1cc(C2C(C(=O)c3sc(C)nc3C)=C(O)C(=O)N2CCN(C)C)cc(OC)c1OC` (stereo not given): 9.08% (active).
With `Nc1nnnn1CC(=O)N/N=C/c1ccc(-c2cccc(Cl)c2)o1`, the inhibition is 3.45%.
To `Cc1n[nH]c(=O)nc1N/N=C/c1cccs1` belongs 3.61%; to `CCOC(=O)C/C(C)=N\Nc1ccc([N+](=O)[O-])cc1[N+](=O)[O-]`, 9.34% (active); to `COc1ccc(/C=C/C(=O)Nc2cccnc2)cc1OC`, 4.72% (active).
In the case of `CS(=O)(=O)c1ccc2nc(NC(=O)c3ccc(Cl)nc3)sc2c1`, the inhibition is 4.5%.
Next, `O=C(CNC(=O)C1COc2ccccc2O1)N/N=C/c1cc(Br)c(O)c(Br)c1` (stereo not given): 7.08% (active).
For `Cc1oc2c(c1C(=O)N1CCOCC1)C(=O)c1ccccc1C2=O`, the inhibition is 15.3% (active).
`CC(=O)c1ccc(N2CCN(C(=O)c3ccc4nc[nH]c4c3)CC2)cc1`: the inhibition was 3.02%.
Next, `COc1ccc(C(=O)CSc2nc(C)cc(C)n2)cc1[N+](=O)[O-]`: 7.55% (active); `O=C(Nc1ccc(C(=O)O)cc1)/C(=C/c1ccc([N+](=O)[O-])cc1)NC(=O)c1ccccc1`: 2.84%.
Take `COc1ccc(/C=C2\N=C3CCCN3C2=O)cc1`: the inhibition was 2.42%.
As for `CCN(CC)C(=O)c1sc(NC(=O)c2ccco2)c(C#N)c1C`, the inhibition is 3.8%.
To `Cc1ccc(CC2(C)C(=O)Nc3ccc(OC(F)(F)F)cc32)cc1` (stereo not given) belongs 8.12% (active); to `Cc1cc(C(=O)N/N=C/c2ccc(O)c([N+](=O)[O-])c2)c(C)n1-c1ccc(F)cc1`, 4.12%; to `COc1cc2cc(C(=O)N/N=C/c3cccc(OC)c3OC)[nH]c2cc1OC`, 5.26% (active).
Consider `O=C(O)c1cccc(NC(=S)N/N=C/c2c[nH]c3ccccc23)c1`, for which the inhibition is 5.97% (active).
To `O=C1/C(=C\Nc2ccccc2)CCN1c1ncccn1` belongs 6.98% (active); to `COc1ccc(C2/C(=C(/O)c3ccccc3)C(=O)C(=O)N2C)c(OC)c1` (stereo not given), 1.16%.
